RORg inh: qHTS for inhibitors of ROR gamma transcriptional activity; Drosophila S2 Gal4-RORgamma UAS-luciferase reporter, 20 h; hit rate 5.4% among 310,000; Nuclear receptor ROR-gamma (Mus musculus), P51450; Potency, µM (top dose mostly 53.6 µM), for inactives: at the highest dose activity change, negative = inhibition, actives largely listed as inhibitors; further: on the % scale 0 is the no-effect control and ±100 the full control effect; nearly all actives have a fitted effect of over 60% in size
Target sequence (P51450 whole entry, looked up, the tested form may be a part): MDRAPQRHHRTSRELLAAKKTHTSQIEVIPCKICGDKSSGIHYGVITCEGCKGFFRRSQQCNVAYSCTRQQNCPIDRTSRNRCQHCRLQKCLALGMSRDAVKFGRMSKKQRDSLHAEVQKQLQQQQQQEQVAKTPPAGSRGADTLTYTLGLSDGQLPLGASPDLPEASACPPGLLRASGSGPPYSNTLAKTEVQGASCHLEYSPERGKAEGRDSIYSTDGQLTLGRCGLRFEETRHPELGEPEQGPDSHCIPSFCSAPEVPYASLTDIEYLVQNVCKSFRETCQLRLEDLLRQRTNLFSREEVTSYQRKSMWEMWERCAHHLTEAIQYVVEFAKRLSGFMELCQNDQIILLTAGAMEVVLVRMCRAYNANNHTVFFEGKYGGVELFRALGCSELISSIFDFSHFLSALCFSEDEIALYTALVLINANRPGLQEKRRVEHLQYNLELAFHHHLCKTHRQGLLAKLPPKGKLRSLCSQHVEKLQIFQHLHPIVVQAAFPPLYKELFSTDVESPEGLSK
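Drosophila Schneider cells stably carrying a metallothionein-driven Gal4 DBD–ROR gamma fusion and a UAS-Photinus luciferase reporter were exposed to compound for 1 hr, then induced with copper sulfate (700 uM final) for 20 hr at ambient temperature before luminescence reading.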
VP16 counter: VP16 counterscreen qHTS for inhibitors of ROR gamma transcriptional activity. Drosophila S2 Gal4-VP16 UAS-luciferase, luminescence, 20 h. Potency, µM (doses to about 53.6 µM), for the others: at the top dose activity, negative = inhibition, usual class: inhibitors. hit rate 3.5% among 310,000;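 further: Gal4-VP16 expression switched on by copper sulfate through the metallothionein promoter; on the % scale 0 is the no-effect control and ±100 the full control effect; nearly all actives have a fitted effect of over 50% in size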
BCR signal inh: qHTS Assay to Find Inhibitors of Chronic Active B-Cell Receptor Signaling; hit rate 0.05% among 340,000; Potency, µM (highest dose often 46.1 µM), without a hit: at the top dose activity change, negative = inhibition, hits mostly inhibitors; ABC-DLBCL IkBa-CBG/CBR reporter, luminescence ratio, 4 h; AID 493014, 2011; active means well fitted inhibition curve with a large enough effect in the signal ratio, with a control signal flat, not every such curve was filed as active; inconclusive means small, poorly fitted or top-dose-only effect, or effect the other way, or a change in a side signal; the % refers to the signal ratio;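 further: plate controls were basal doxycycline-induced cells for no effect and cells given 10 µM MG132 for full effect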
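Cell line TMD8 (human ABC DLBCL), stably expressing tet-inducible CBG68-IkBa fusion and CBR; IMDM/0.5% FBS; cpd up to 46 uM; dox induction, 4 h, 37C/5% CO2; dual luminescence; green/red ratio; MG132 control.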
Mito fusion act: qHTS Assay for Small Molecule Inhibitors of Mitochondrial Division or Activators of Mitochondrial Fusion; S. cerevisiae fusion-defective mutant growth rescue, CellTiterGlo 48 h; Potency, µM (highest dose often 46.1 µM), without a hit: top-dose growth rescue (activation), hits mostly activators; hit rate 0.23% among 320,000; AID 485298, 2010; further: % of control where 0% means no effect; nearly all actives have a fitted effect of over 45% in size
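S. cerevisiae fusion-defective temperature-sensitive mutants (e.g. fzo1-1, mgm1-5) grown 48 h at 37C in YPEG (ethanol/glycerol non-fermentable) medium with 23 nl compound per well; growth rescue read as CellTiterGlo luminescence.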
uPA surface inh: qHTS for Inhibitors of Cell Surface uPA Generation | cell surface uPA generation assay, qHTS | Potency, µM (series often up to 38.3 µM), inactives show top-dose activity change, negative = inhibition, actives largely listed as inhibitors | hit rate 0.31% among 330,000; active means well fitted inhibition curve with a large enough effect; inconclusive means small, poorly fitted or top-dose-only effect; inactive means no such curve, though single readings can be large or run the other way; tested in mouse RAW 264.7 cells; further: on the % scale 0 is the no-effect control and ±100 the full control effect; nearly all actives have a fitted effect of over 55% in size
Integrin act MD: qHTS for Activators of Integrin-Mediated Alleviation for Muscular Dystrophy | AID 624291, 2012 | alpha7betagal myoblasts, beta-gal FDG fluorescence, 48 h | Potency, µM (top dose mostly 38.3 µM), inactives show at the top dose activation, actives largely listed as activators | hit rate 0.064% among 350,000;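 further: 100% = response of the positive control SU9516; nearly all actives have a fitted effect of over 60% in size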
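alpha7betagal+/- myoblasts (passage 13, 250/well) treated 48 h at 37C with compounds at 1:260 dilution of DMSO stock. Lysed, then beta-galactosidase activity read as FDG fluorescence (ex 480/em 540) after 30 min, with pre-read for autofluorescence.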
Numbers without * were called inactive; ? = inconclusive; . = no result shown; [ ] = dose if it differs, or a comment. Most compounds without a hit are left out; they make up all but 5.5% or so of the library. Unless noted, the call rests on the fitted dose curve; in most records, active means well fitted curve in the direction sought with a large enough effect; inconclusive means small, poorly fitted or top-dose-only effect, or another doubt; inactive means no such curve, though single readings can be large; an effect the other way counts as inactive or inconclusive. Potency means the concentration at half of the fitted maximal effect.

SMILES	RORg inh	VP16 counter	BCR signal inh	Mito fusion act	uPA surface inh	Integrin act MD
COC(=O)c1ccc(CSc2ncnc3sc(C)c(C)c23)o1	18µM*	?	-11%	-5%	8%	18%
S=C(NCc1ccco1)Nc1ccc(Cl)cc1Cl	11µM*	?	0%	-2%	1%	22%
CCN(CC)C(=S)NC(=O)c1cc(OC)c(OC)c(OC)c1	?	?	-12%	5%	-1%	3%
CC(=O)c1cccc(NC(=S)NCCC2=CCCCC2)c1	7.1µM*	7.1µM*	8%	2%	-2%	-52%
O=[N+]([O-])c1cccc(C(F)(F)F)c1	35%	-2%	.	.	.	.
Clc1ccccc1-c1nccc(NCc2cccs2)n1	?	-11%	.	.	.	.
COc1ccccc1/C=C/c1nc(S(=O)(=O)c2ccccc2)c(N2CCC(C(N)=O)CC2)o1	20%	-6%	1%	35µM*	2%	3%
Cc1cc2nc(N3C(=O)CNC3=S)sc2cc1C	1µM*	3.2µM*	?	?	-15%	-62%
COc1ccccc1OC[C@H](O)CO	-8%	1%	-23%	0%	3%	.
Cc1cccc(-n2ncc3c(N4CCOCC4)ncnc32)c1	-16%	-2%	?	8%	0.79µM*	-6%
Cc1cccc(NCc2ccccc2O)n1	25%	-5%	-9%	-3%	-6%	39%
C=C[C@]1(C)Cc2occ(C)c2C[C@H]1C(=C)C(=O)O	-36%	-24%	.	.	.	.
Cc1ccc(OC(C)C(=O)Nc2cc(C)on2)cc1 (stereo not given)	-21%	-9%	?	-1%	0%	-28%
Cc1ccc2c(c1)COc1c3ccc(C(=O)NC(C)C)cc3nn1-2	-26%	-21%	13%	27%	7.1µM*	39%
Nc1nc2ccccc2n1C(=O)c1ccc(F)cc1	2.2µM*	11µM*	?	0%	-14%	3%
COc1ccc(N2CC(NC(=O)COc3ccccc3)CC2=O)cc1OC (stereo not given)	.	.	6%	.	.	.
Cc1ccc(-n2cc(CCCCCCCCC(=O)O)nn2)cc1	16%	-7%	4%	-3%	0%	5%
Cc1ccc(C2=NCCn3c2c2ccc([N+](=O)[O-])cc2[n+]3[O-])cc1	.	.	5%	12%	0.71µM*	-23%
C=C1C[C@@]23C[C@@]1(O)CC[C@@H]2[C@]12C=C[C@@H](O)[C@](C)(C(=O)O1)[C@@H]2[C@@H]3C(=O)O	2%	2%	.	.	.	.
Cc1ccc(NCC(=O)NNC2=NCCC2)c(C)c1	8.9µM*	11µM*	3%	-5%	9%	?
CCSc1nnc(NC(=O)CSc2ncccn2)s1	-9%[0.365 µM]	.	?	-6%	-3%	-3%
CC(C)C(=O)N1CCCCCCN1C(=O)C(C)C	.	.	.	.	.	21%
COc1cccc2c1N(C)C(=O)CC21C=CC(=O)C=C1	?	-14%	.	.	.	.
O=C(CSc1nnc(-c2ccccc2O)o1)N1CCc2ccccc2C1	10µM*	?	?	16%	.	-30%
COc1cc(OC)c(/C=N/NC(N)=S)cc1Br	8.9µM*	?	-19%	-11%	-4%	-3%
